# In the library only some 2.5% were active in any assay of this set; here they are far more common.
# ABCB6 inh 2: inhibitors of human ABC transporter ABCB6 | 360,000 compounds, 0.19% hits | fluorescence ratio to DMSO, % at 10 µM | Q9NP58 | K562-ABCB6 porphyrin accumulation, flow cytometry, 1 h; active compounds read low;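 active = fluorescence ratio to DMSO below 75%, the collection mean minus 3 SD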;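 note: signal is porphyrin accumulated inside mitochondria; lower ratio means ABCB6 inhibition with less porphyrin fluorescence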
# Exocytosis inh: blocks lytic granule exocytosis. TALL-104 LAMP-1 surface exposure, flow cytometry; cells stimulated with thapsigargin and PMA. inhibition, % at 10 µM. 360,000 compounds, 0.66% hits. AID 651702;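 active = inhibition above about 55%, limit read from the data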
# rCAG binder: binds r(CAG) RNA repeats | r(CAG) RNA repeat, TO-PRO-1 dye displacement fluorescence | inhibition, % at 3 µM | AID 651821 | 370,000 compounds, 1.3% hits;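 active = inhibition above the plate cutoff, the mean of all test compounds on that plate plus 3 SD, cut at about 35% in these data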;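 note: higher means more dye released from RNA so lower well fluorescence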
# PG9 Ab binder: small molecules binding HIV-1 gp120 antibody PG9; 360,000 compounds, 0.43% hits; TR-FRET gp120-PG9 antibody binding; AID 624416; inhibition, % at 6.7 µM; in the data active = inhibition above about 8.5%
# rCAG bind conf: r(CAG) RNA repeat binding, confirmation; shares compounds with rCAG binder; inhibition, % at 3 µM; 4,300 compounds, 70% hits; TO-PRO-1 dye displacement fluorescence; AID 652065;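 active = inhibition above a per-plate cutoff, the mean inhibition of sample wells plus 3 SD, cut at about 35% in these data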;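 note: loss of TO-PRO-1 fluorescence as compound displaces dye from 1x1 AA loop RNA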
# DNA CAG counter: counter-screen for rCAG RNA binders: DNA CAG dye complex inhibitors | d(CAG) DNA oligo TO-PRO-1 dye displacement, fluorescence | 4,300 compounds, 94% hits | inhibition, % at 3 µM | AID 652068 | shares compounds with rCAG binder;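 active = inhibition above its plate's cutoff, the mean test-well inhibition plus 3 SD, cut at about 4.8% in these data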;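 note: hits displace the dye from DNA and so lower well fluorescence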
# dCAG dye DR: counter-screen for rCAG binders: inhibitors of DNA CAG TO-PRO-1 complex; shares compounds with rCAG binder; DNA CAG/GTC duplex TO-PRO-1 dye displacement fluorescence; IC50, µM; 250 compounds, 20% hits; AID 686960; in the data active = IC50 below about 10 µM
# A number is an active result; - = inactive; . = no result shown.
SMILES,ABCB6 inh 2,Exocytosis inh,rCAG binder,PG9 Ab binder,rCAG bind conf,DNA CAG counter,others
COc1cccc(-c2nc(NCc3ccco3)c3ccccc3n2)c1O,-,-,-,-,.,.,
FC(F)(F)c1ccc(/C=N/n2c(COc3ccccc3)n[nH]c2=S)cc1,-,-,51,-,37,8.5,
O=C(CN1C(=O)S/C(=C\c2cc(Cl)c(O)c(Cl)c2)C1=O)Nc1ccccc1,-,-,48.2,-,50.3,16.2,
Cc1ccc(S(=O)(=O)Oc2cccc(/C=N/Nc3ccc(C(=O)O)cc3)c2)cc1,-,-,74.4,-,57.7,17.3,
COc1ccc(C)cc1S(=O)(=O)Nc1ccc2c(c1)OCO2,-,-,-,-,.,.,
O=C(O)c1cccc(NC(=S)N/N=C/c2ccccc2OCc2cccc(Br)c2)c1,-,-,77,-,79,45,
COCCn1c(SCc2cc(C(C)=O)ccc2OC)nc2cc(Cl)ccc2c1=O,-,-,41.6,-,-,-,
Cc1cccc(N2C(=O)C(O)=C(C(=O)c3cccs3)C2c2cccc(Oc3ccccc3)c2)n1 (stereo unspecified),-,-,45.4,-,40.1,10.3,
COCCNC(=O)/C(C#N)=C/c1ccc(OCc2ccccc2)cc1,-,-,-,-,.,.,
CCCN1CCC(=O)N(CCOc2ccccc2)CC1,-,-,-,-,.,.,
CC(=O)N/C(=C\c1ccccc1)C(=O)OC/C=C/c1ccccc1,-,-,-,-,.,.,
Cc1ccc(S(=O)(=O)N(CC(=O)NC2CCC(C)CC2)c2cc(C)cc(C)c2)cc1 (stereo unspecified),.,.,-,.,.,.,
CCOC(=O)CC[C@H]1CC[C@]2(CCCN(C(=O)c3ccc4ccccc4n3)C2)O1,.,.,-,.,.,.,
Cc1ccc(-c2ccc(C(=O)O)c(C)n2)cc1,-,-,-,-,.,.,
Cc1sc2ncn(CC(=O)N3CCOCC3)c(=O)c2c1-c1ccccc1,-,-,-,-,.,.,
CC(C)Oc1cc(F)ccc1-c1cc(C(=O)NCC2CCCCC2)[nH]n1,-,-,-,-,.,.,
Cc1cccc2nc(Cn3c(=O)n(CCC(=O)NCc4ccco4)c(=O)c4sccc43)cc(=O)n12,-,-,-,-,.,.,
CC(C)(C)c1ccc(S(=O)(=O)N2CCC(N3CCCCC3)CC2)cc1,-,-,-,-,.,.,
COc1ccc(Nc2nc(-c3ccccc3O)nc3ccccc23)cc1,-,-,38,-,-,6.9,
COc1ccc(/C=C/C(=O)Oc2ccc(/C=N/NC(=O)COc3c(C)cccc3C)cc2)cc1,-,-,-,-,.,.,
CCc1nnc(NS(=O)(=O)c2ccc(NC(=O)c3ccccc3C)cc2)s1,-,-,-,-,.,.,
CCCc1cc(=O)[nH]c(SCC(=O)Nc2nc3ccc(OCC)cc3s2)n1,-,-,49.5,-,40.4,12.3,
CCOC(=O)c1c(-c2ccccc2Cl)csc1NC(=O)CSc1nc(C)cc(=O)[nH]1,-,-,37.9,-,45.0,14.7,
O=C(CC1SC(=O)N(c2ccccc2)C1=O)Nc1ccc(Br)cc1 (stereo unspecified),-,-,42.1,-,-,8.1,
CCOc1ccc2nc(NC(=O)Nc3ccccc3)sc2c1,-,-,49.9,-,-,20.3,
SMILES,ABCB6 inh 2,Exocytosis inh,rCAG binder,PG9 Ab binder,rCAG bind conf,DNA CAG counter,others
Cc1cccc(NC(=O)CN2C(=O)S/C(=C\c3ccc(O)c([N+](=O)[O-])c3)C2=O)c1,-,-,83.0,-,57.1,20.3,
N#Cc1cc2ccccc2nc1SCC(=O)NC1CC1,-,-,-,-,.,.,
Cc1ccc(-c2csc(N/N=C/c3ccco3)n2)cc1,-,-,-,-,.,.,
Cc1cc(C)cc(C(=O)Nn2cnnc2)c1,-,-,-,-,.,.,
COc1ccc2[nH]c(C(=O)O)c(NS(=O)(=O)c3ccc(C)cc3C)c2c1,-,-,49,-,-,4.9,
CC(C)CN1C(=O)[C@]2(CC(=O)N(C)C2c2ccccc2)c2cc(-n3cc(C4=CCCCC4)nn3)ccc21 (stereo partly specified),.,.,-,.,.,.,
COC(=O)c1ccc(C(=O)OC)c(NC(=O)Cc2cccs2)c1,-,-,38.7,-,-,17.4,
O=C(O)c1ccc2c(c1)C(=O)N(CCCCCCCN1C(=O)c3ccc(C(=O)O)cc3C1=O)C2=O,-,-,37.2,-,-,-,
CCNC(=O)N(C)C[C@H]1N[C@@](CC)(C(=O)OC)[C@H]2C(=O)N(C)C(=O)[C@@H]12,-,-,-,-,.,.,
COc1ccc(C(=O)c2c(C)c3cc(C)ccc3n2CC(O)CN2CCOCC2)cc1 (stereo unspecified),-,-,-,-,.,.,
COc1ccc(-c2nc(/C=C3\C(C)=Nc4ccccc43)c(O)o2)cc1,-,-,51.5,-,34.8,20.1,
CCc1nnc(NS(=O)(=O)c2ccc(NC(=O)c3ccc(Cl)cc3)cc2)s1,-,-,43,-,-,9.1,
Cc1cccn2c(=O)c3cc(C#N)c(=NC(=O)c4ccco4)n(Cc4ccco4)c3nc12,-,-,-,-,.,.,
CCCCCCc1c(C)c2ccc(OCC(=O)N[C@@H](Cc3ccccc3)C(=O)O)cc2oc1=O,-,-,46,-,76,31,dCAG dye DR=-
CCCn1nc(NS(=O)(=O)c2cccc3nonc23)c2cc3cccc(C)c3nc21,-,-,85.2,-,77.6,40.8,
CCn1nc(NS(=O)(=O)c2ccccc2)c2cc3cccc(C)c3nc21,-,-,40.8,-,-,11.2,
O=C1S/C(=C\C=C\c2ccco2)C(=O)N1c1ccccc1,-,-,40.7,-,-,11.5,
CC1CC(=O)c2cnc(N)nc2C1 (stereo unspecified),-,-,-,-,.,.,
C[C@H](O)[C@@H]1C(=O)N2CCc3c([nH]c4cccc(-c5ccccc5)c34)[C@@H]2C[C@@H]1N(C)C(=O)c1ccccc1,.,.,-,-,.,.,
O=C(CC1SC(=O)N(c2ccccc2)C1=O)Nc1ccc(Cl)cc1 (stereo unspecified),-,-,43.3,-,-,6.6,
CCOC(=O)c1sc(N/N=C/c2cc(Br)c(O)c(OC)c2)nc1C,-,-,47.5,-,37.8,16.6,
COc1ccc(-c2nn(-c3ccccc3)cc2/C=N/NC(=O)c2cccc(S(=O)(=O)Nc3ccccc3Cl)c2)cc1,-,-,58.6,-,55.2,28.9,
CCOc1ccc2nc(NC(=O)Cc3cccs3)sc2c1,-,-,.,.,.,.,
COc1ccc(NC(=O)CSc2sc3c(O)cc(=O)[nH]c3c2C#N)c(OC)c1,-,-,63,-,-,13,
O=C(Nc1ccccc1C(=O)NCc1ccccc1)c1ccccc1Br,-,-,-,-,.,.,

# Screens (PubChem BioAssay)
